# Screens: PubChem, Broad Institute
# The entries come from a sample that favours hits as a whole.
# Tgondii IFNg: inhibitors of Toxoplasma gondii growth with IFN-gamma | Toxoplasma gondii growth in IFN-gamma-treated host cells; hits give low values | activity change, negative = inhibition, % (concentration not given with the values) | actives 3.8% (n = 69,000) | AID 1259416; in the data active = activity change below about -70%, passing the limit was not always enough;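 also: host cells are HeLa cells infected with Toxoplasma gondii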
# Numbers stand for hits; i = inactive.
SMILES,Tgondii IFNg
C=CCN1CCN(C)C(=O)C12CCN(c1ncc(F)cn1)C2 (stereo not drawn),i
c1ccc(CO[C@H]2CN(Cc3ccco3)[C@H]3COC[C@@H]23)nc1,i
COc1ccc2c(c1)C1(CCN(C(=O)c3scnc3C)CC1)CC2CC(=O)O (stereo not drawn),i
Cc1nn(C)c(Cl)c1S(=O)(=O)N1C2CCC1c1cnc(N3CCOCC3)nc1C2 (stereo not drawn),i
O=C(Cc1ccc(Cl)cc1)N1CCCC2(CCCN2Cc2ccc(C(F)(F)F)cc2)C1 (stereo not drawn),i
CC(C)N(C)C(=O)C1CCC2(CCNCC2)O1 (stereo not drawn),i
CS(=O)(=O)N1CCOC2(COCCN(Cc3ccncc3)C2)C1 (stereo not drawn),i
c1cncc(C2CCCN2)c1 (stereo not drawn),i
C[C@]12CC[C@H](O)C[C@H]1CC[C@@H]1[C@@H]2CC[C@]2(C)[C@@H](C3=CC(=O)OC3)CC[C@]12O,-85
Fc1cnc(N2CCN(CC3CC3)c3ncccc3C2)nc1,i
C=C1[C@@H](C)[C@H]2[C@H](Cc3ccccc3)NC(=O)[C@]23OC(=O)/C=C/[C@H](O)CCC[C@@H](C)C/C=C/[C@H]3[C@@H]1O,-98
c1ccc(Cn2ccnc2)cc1,i
